# Compound activity (PubChem BioAssay)
# An excerpt weighted towards active compounds, which were near 12% of everything screened.
# JMJD2A Tudor inh – blocks the human JMJD2A Tudor domain. AlphaScreen JMJD2A-Tudor / H3K4me3 peptide binding. AID 504339. 390,000 tested, 4.4% active. Potency, µM (series often up to 114 µM), without a hit: top-dose activity change, negative = inhibition, actives largely listed as inhibitors; note: % is set by controls: 0 for no effect and ±100 for the full control effect; nearly all actives have a fitted effect of over 50% in size
# G9a inh – blocks human histone lysine methyltransferase G9a; Potency, µM (doses to about 102 µM), for the others: at the highest dose activity, negative = inhibition, hits mostly inhibitors; G9a H3K9 monomethylation, AlphaScreen, 2 h; 350,000 tested, 8.8% active; AID 504332; note: % is set by controls: 0 for no effect and ±100 for the full control effect; nearly all actives have a fitted effect of over 75% in size
#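 G9a (20 nM) preincubated 15 min RT with compounds, then 500 nM biotinylated H3K9 peptide and 20 uM SAM added; 2 h RT reaction. Monomethyl-H3K9 product detected by AlphaScreen with anti-H3K9me1 antibody, streptavidin donor and anti-rabbit IgG acceptor beads.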
# Sfp inh – blocks B. subtilis Sfp PPTase activity | Q9F4F7 | Biochemical Sfp PPTase activity, qHTS | Potency, µM, for the others: largest response in the series, negative = inhibition, most hits filed as inhibitors | 310,000 tested, 3.5% active | AID 1490;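 note: the enzyme is Sfp with the accession as filed and its product quenches rhodamine fluorescence; 0% = enzyme reaction without inhibitor and -100% = no enzyme wells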
#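 Sfp 15 nM + cpd, 15 min RT; start w/ rhodamine-CoA 5 uM, BHQ-2-YbbR 12.5 uM (final); 50 mM Hepes pH 7.6, 10 mM MgCl2, 0.01% NP-40, 0.01% BSA; read 525/598 nm at 0 and 30 min.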
# BAZ2B block – inhibitors of human BAZ2B bromodomain; Q9UIF8; AlphaScreen BAZ2B-H3K14Ac peptide displacement; Potency, µM (highest dose often 114 µM), for the others: at the highest dose activity change, negative = inhibition, hits mostly inhibitors; 360,000 tested, 4.4% active; AID 504333; note: % is set by controls: 0 for no effect and ±100 for the full control effect; nearly all actives have a fitted effect of over 60% in size
#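 In this displacement format the biotinylated H3(5-23) peptide acetylated at Lys14 serves as ligand at 50 nM, with BAZ2B at 50 nM in PBS pH 7.4 containing 0.01% Tween-20. Donor and acceptor beads are 10 ug/mL final.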
# HP1b chromo inh – inhibitors of HP1-beta chromodomain binding to methylated histone tails. AlphaScreen HP1-beta / biotin-H3K9me3 peptide binding. Potency, µM (titrated, usually from 114 µM), for inactives: at the highest dose activity change, negative = inhibition, actives largely listed as inhibitors. 390,000 tested, 0.56% active. AID 540317; note: nearly all actives have a fitted effect of over 70% in size
#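 HP1-beta protein (50 nM final) preincubated 30 min at room temperature with biotinylated H3(1-18)K9me3 peptide (50 nM) in PBS pH 7.4, 0.01% Tween-20, then compound added for 30 min. AlphaScreen streptavidin donor/nickel chelate acceptor beads (10 ug/mL final), 30 min dark, luminescence read.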
# L3MBTL1 block – inhibitors of human L3MBTL1; Q9Y468; AlphaScreen L3MBTL1–H3K9me1 peptide binding; Potency, µM (titrated, usually from 57.1 µM), for inactives: at the top dose activity, negative = inhibition, most hits filed as inhibitors; 230,000 tested, 0.66% active; AID 485360; note: % is set by controls: 0 for no effect and ±100 for the full control effect; nearly all actives have a fitted effect of over 60% in size
#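 L3MBTL1 50 nM + b-AHA-H3(1-15)K9me1 75 nM, 30 min RT; compound added, 30 min RT; streptavidin donor/Ni-chelate acceptor beads 10 ug/mL each final, 30 min RT dark; AlphaScreen read.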
# Active calls of the source: *; ? = inconclusive; . = not tested or not shown; ! = a repeat was not active; [ ] = remark or other dose. Calls come from the whole dose curve; as a rule, active = well fitted curve in the direction sought with a large enough effect; inconclusive = small, poorly fitted or top-dose-only effect, or another doubt; inactive = no such curve, though single readings can be large; an effect the other way counts as inactive or inconclusive. Potency is the fitted concentration of half-maximal effect.
SMILES,JMJD2A Tudor inh,G9a inh,Sfp inh,BAZ2B block,HP1b chromo inh,L3MBTL1 block
Cc1cncn1CCc1nc2c3ccccc3nc(SCC(=O)Nc3ccccc3F)n2n1,-27%,1%[59 µM],.,-13%,22%,.
O=[N+]([O-])c1ccc(-c2cn(-c3ccc(Cl)cc3)c(=S)[nH]2)cc1,-3%,?,-14%,6%,25%,3%
C#CCOCCOCCOCCNc1nc(N2CCN(C(=O)[C@H](CO)n3cc([C@@H](N)C(C)C)nn3)CC2)nc(N2CCN(C(=O)[C@H](CCCCN)n3cc([C@@H](N)[C@H](C)CC)nn3)CC2)n1,-4%,.,.,.,39%,8%
O=C(/C=C/c1ccco1)NC(=S)Nc1ccc(C(=O)O)cc1,35µM*,10µM*,56µM*,32µM*,71µM*,.
COc1ccc2cc(CNc3ccc(C)cc3)c(=O)n(CC(=O)Nc3cccc(C(F)(F)F)c3)c2c1,-17%,9%[59 µM],.,-10%,29%,.
Nc1c(C(=O)Nc2nccs2)sc2nc(-c3cccs3)cc(C(F)(F)F)c12,?,126%[59 µM],-24%,?,211%,.
CCc1ccc(S(=O)(=O)/N=C2\C=C(Nc3ccc(O)cc3)C(=O)c3ccccc32)cc1,7.1µM*,7.1µM*,-11%,8.9µM*,10µM*,.
CCCN1C(=O)C(NC(=O)c2ccccc2OC)(C(F)(F)F)C(C(=O)OC)=C1C (configuration not stated),5%,-2%[59 µM],.,-14%,37%,.
O=C(c1ccco1)N1CCN(C(c2ccc(Cl)cc2)c2nnnn2CC2CCCO2)CC1 (configuration not stated),79µM*,-47%[12.7 µM],56µM*,?,0%,.
CN(C)CCN(Cc1ccco1)C(=O)c1cc2c(Cl)nc3ccccc3c2s1,?,?,10%,-33%,-10%,13%
Cc1ccc(C(=O)CCC(=O)Nc2ncccc2C)cc1,-27%,0%[12.7 µM],.,-38%,16%,-4%
CCOc1ccc(N=c2cc(-c3ccc(OC)cc3)oc3ccccc23)cc1,16µM*,25µM*,-13%,13µM*,25µM*,?
CCCCn1cc(S(=O)(=O)c2ccc(CC)cc2)c(=O)c2cc(F)c(N3CCCC(C)C3)cc21 (configuration not stated),-17%,-13%[59 µM],.,4%,32%,.
CCN1C(=O)/C(=C/c2ccc(OCc3ccc(C(=O)O)cc3)c(Cl)c2)NC1=S,?,71µM*,19%,?,-5%,.
Cn1c(=O)c2c(nc(NN=C3CCCC3)n2C)n(C)c1=O,-27%,40µM*,22µM*,?,0%,-10%
Nc1cc(=O)nc(SCC(=O)Nc2ccc(F)cc2)n1-c1ccc(Cl)cc1,-8%,6%[59 µM],.,-16%,24%,.
CC1CCCCC1NCC#CCOc1ccc(Cl)cc1 (configuration not stated),20µM*,14µM*,-20%,50µM*,?,8%[11.4 µM]
Cc1ccc(Cl)cc1NC(=O)C(NS(=O)(=O)c1cccc2nsnc12)c1ccccc1 (configuration not stated),?,?,.,.,-7%,.
CC1CCN(CCCNC(=O)CN2C(=O)CSc3ccc(S(=O)(=O)N4CCC(C)CC4)cc32)CC1,56µM*!,4%[59 µM],10%,-7%,?,.
Cc1ccc(-c2c(C(=O)N/N=C/c3ccco3)nnn2-c2nonc2N)cc1,-23%,24%,8%,-18%[57.1 µM],54%,.
COCCNC(=O)C1CCC(Cn2c(=S)[nH]c3ccccc3c2=O)CC1 (configuration not stated),79µM*,?,13%,-3%,47%,.
Cc1csc(NC(=O)c2ccc3c(c2)OCO3)n1,-14%,6%[59 µM],15%,-3%,18%,.
Cc1cc(=O)n2c3c(sc2n1)C(=O)N(Cc1ccccc1)C3=O,.,6.3µM*,13µM*,-2%,.,-3%
Cc1cc(C(=O)CSC(C)c2nc3ccccc3c(=O)[nH]2)c(C)n1C (configuration not stated),-25%,50µM*,-26%,-37%,11%,6%
O=C(O)CCc1ccc(-c2cccs2)n1NC(=O)c1ccc(Cl)cc1Cl,-30%,56µM*,-7%,-37%,-2%,.
C=C(C)C(O)/C=C/c1cccc(OC)c1 (configuration not stated),.,.,20%,.,.,.
